KB-3-1 tox = kills parental KB-3-1 adenocarcinoma cells; Potency, µM (doses to about 46.1 µM), most hits filed as cytotoxic; KB-3-1 viability, CellTiter-Glo ATP luminescence, 72 h; AID 1347075; 400,000 tested, 1.4% active; further: on the % scale 0 is the no-effect control and ±100 the full control effect; nearly all actives have a fitted effect of over 60% in size
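Parental KB-3-1 adenocarcinoma cells in phenol-red-free DMEM with 10% FBS were pin-treated with compounds at several concentrations, incubated 72 h at 37 °C, and viability read by CellTiter-Glo luminescence; concentration-effect curves were fitted after normalization.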
HepG2 tox-1 = HepG2 cytotoxicity, counter-screen for TGF-b inhibitors; HepG2 CAGA-GFP viability, ATP luminescence, 18 h; Potency, µM (doses to about 46.1 µM), for inactives: at the top dose activity change, negative = cytotoxicity, actives largely listed as cytotoxic; 410,000 tested, 0.76% active
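HepG2 CAGA-GFP cells (1000/well, DMEM with 1% FBS) received compound, then TGF-beta at 500 pg/mL final, and were incubated 18 hours at 37 degrees C. Viability was read by CellTiter-Glo luminescence. Media-only wells were set as complete cell-killing and DMSO as no toxicity.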
KB-V1 MDR tox = KB-V1 MDR subline cytotoxicity; Potency, µM (highest dose often 46.1 µM), actives largely listed as cytotoxic; KB-V1 MDR cells viability, CellTiter-Glo, 72 h; 400,000 tested, 3.4% active; AID 1347076; further: on the % scale 0 is the no-effect control and ±100 the full control effect; nearly all actives have a fitted effect of over 60% in size
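qHTS viability screen in drug-selected KB-V1 MDR cells: 72 h compound treatment at 37 degrees C, ATP luminescence end point.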
ATXN2 expr inh = reduces ATXN2 reporter expression in HEK-293 cells; HEK-293 ATXN2-luciferase reporter, luminescence, 24 h; Potency, µM (series often up to 57 µM), without a hit: top-dose activity change, negative = inhibition, hits mostly inhibitors; 360,000 tested, 0.72% active; further: on the % scale 0 is the no-effect control and ±100 the full control effect; nearly all actives have a fitted effect of over 55% in size
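ATXN2-luciferase reporter cells (luciferase flanked by upstream and downstream ATXN2 gene portions) were treated 24 h at 37 °C with compounds at up to 57 uM. SteadyGlo luminescence gave expression; GF-AFC fluorescence gave viability.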
TGFb inhibitor = blocks TGF-b signaling | Potency, µM (highest dose often 46.1 µM), for the others: top-dose activity, negative = inhibition, actives largely listed as inhibitors | AID 588855 | HepG2 CAGA-GFP TGF-b/SMAD3 reporter, GFP fluorescence, 18 h; TGF-beta stimulated, 500 pg/mL final | 410,000 tested, 1.2% active; further: on the % scale 0 is the no-effect control and ±100 the full control effect; nearly all actives have a fitted effect of over 65% in size
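HEPG2 CAGA-GFP, 1000 cells/well; 2 h settle, 37 C; cpd via pin tool; TGF-b 500 pg/mL final; 18 h, 37 C; GFP imaging ex488/em500-530; %Activity normalised to -TGF-b and +DMSO controls; CRC fit, curve class.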
S2 tox = cell viability loss in ATXN counter-screen; S2 cells (HEK-293 line with an ATXN2-luciferase reporter) viability, CellTiter-Fluor protease fluorescence, 24 h; Potency, µM (titrated, usually from 56.7 µM), hits mostly cytotoxic; 400,000 tested, 0.49% active; AID 651635; further: nearly all actives have a fitted effect of over 40% in size
TGFb confirm = confirmation of TGF-b signaling inhibitors in HepG2 reporter cells. shares compounds with TGFb inhibitor. HepG2 CAGA-GFP TGF-b reporter, GFP fluorescence, 18 h; cells stimulated with TGF-beta, 500 pg/mL. Potency, µM (series often up to 46.1 µM), for the others: at the top dose activity, negative = inhibition, actives largely listed as inhibitors. 1,600 tested, 63% active; further: on the % scale 0 is the no-effect control and ±100 the full control effect; nearly all actives have a fitted effect of over 65% in size
HepG2 tox-2 = counter-screen for TGF-b inhibitors: cytotoxicity in HepG2 cells. shares compounds with TGFb inhibitor. HepG2 CAGA-GFP viability, ATP luminescence, 18 h; cells stimulated with TGF-beta, 500 pg/mL. Potency, µM (top dose mostly 46.1 µM), for the others: top-dose activity, negative = cytotoxicity, most hits filed as inhibitors. 1,600 tested, 27% active; further: on the % scale 0 is the no-effect control and ±100 the full control effect; nearly all actives have a fitted effect of over 70% in size
TGFb CCL64 inh = blocks TGF-b signaling in CCL64 reporter cells. shares compounds with TGFb inhibitor. CCL64 CAGA-GFP reporter, TGF-b stimulated, GFP fluorescence, 18 h. Potency, µM (doses to about 46.1 µM), for the others: at the top dose activity, negative = inhibition, usual class: inhibitors. 1,600 tested, 41% active. AID 720536; further: nearly all actives have a fitted effect of over 65% in size
TGFb COP inh = TGF-b inhibition validated with COP promoter | shares compounds with TGFb inhibitor | HepG2 COP-GFP TGF-b reporter, GFP fluorescence, 18 h; cells stimulated by added recombinant TGF-beta | Potency, µM (highest dose often 46.1 µM), inactives show top-dose activity, negative = inhibition, most hits filed as inhibitors | 1,600 tested, 3% active; further: nearly all actives have a fitted effect of over 70% in size
An asterisk follows results filed as active; i = inactive; ? = inconclusive; / = not tested or not shown; [ ] = dose if it differs, or a comment. In the library only some 5.9% were active in any assay of this set; here they are far more common. The call rests on the fitted dose curve; in most records, active means well fitted curve in the direction sought with a large enough effect; inconclusive means small, poorly fitted or top-dose-only effect, or another doubt; inactive means no such curve, though single readings can be large; an effect the other way counts as inactive or inconclusive. Potency means the concentration at half of the fitted maximal effect.

SMILES	KB-3-1 tox	HepG2 tox-1	KB-V1 MDR tox	ATXN2 expr inh	TGFb inhibitor	S2 tox	TGFb confirm	HepG2 tox-2	TGFb CCL64 inh	TGFb COP inh
O=[N+]([O-])c1ccc(NC(=S)NCCc2ccc(Cl)cc2)cc1	?	11.2µM*	16.4µM*	?	6.31µM*	?	14.6µM*	20.6µM*	4.61µM*	97.3%
Cc1ccc2c(c1)/C(=C/c1ccccc1C)C(=O)N2	i	-40.7%	?	0.0%	0.0%	?	/	/	/	/
CC(C)CCNC(=O)c1ccc(CS(=O)(=O)Cc2ccccc2F)o1	i	5.1%	i	/	12.0%	i	/	/	/	/
CNc1nc(NCc2ccc(C)cc2C)c2sccc2n1	i	-6.6%	?	?	11.2µM*	?	16.4µM*	?	?	68.5%
COc1cc2[nH]c(=O)n(CCCC(=O)N3CCN(c4cccc(C(F)(F)F)c4)CC3)c(=O)c2cc1OC	i	-0.6%	i	-4.7%	-0.9%	i	/	/	/	/
O=S(=O)(Nc1cc(Sc2cccc3cccnc23)c(O)c2ccccc12)c1ccc(F)cc1	3.26µM*	1.12µM*	?	?	0.794µM*	3.98µM*	11.6µM*	14.6µM*	2.59µM*	30.8%
CCOc1ccc(NC(C(=O)Nc2cccc(C(C)=O)c2)c2ccccc2)cc1 (stereo not drawn)	i	-4.8%	i	-11.0%	-6.6%	i	/	/	/	/
Cc1cc(N2CCN(C)CC2)ccc1NC(=O)c1c2c(nc3ccccc13)CCN(Cc1ccccc1)C2	i	10µM*	?	-28.7%[11.3 µM]	10µM*	?	3.26µM*	2.59µM*	8.2µM*	11.6µM*
COc1ccc(Nc2cc(C)nc3ccccc23)cc1	i	-41.0%	i	-22.2%	-25.7%	?	/	/	/	/
CCCNC(=O)c1ccc2c(=O)c(O)c(-c3ccc(Cl)c([N+](=O)[O-])c3)[nH]c2c1	i	-3.6%	i	0.0%	7.08µM*	?	5.17µM*	?	6.51µM*	0.3%
CC(=O)c1ccc(N2CCN(C(=O)c3cc4cc5cc(C)ccc5nc4s3)CC2)cc1	i	1.0%	i	6.5%	3.3%	i	/	/	/	/
CC1=C(C(=O)N(C(C)C)C(C)C)CC(CC(=O)NCc2cccc3ccccc23)C(=O)N1Cc1ccc(C(C)(C)C)cc1 (stereo not drawn)	23.1µM*	-7.7%	?	?	7.94µM*	?	16.4µM*	?	?	30.1%
COc1cc(=O)n2c(c1C(=O)N(C)Cc1nccs1)CCN(Cc1ccc(F)c(F)c1)CC2	/	/	/	/	/	i	/	/	/	/
C=CCn1c(O)c(N=NC(=S)Nc2ccccc2F)c2ccccc21	?	-36.5%	i	?	?	?	/	/	/	/
CCC1CN(CCNC(=O)c2cccnc2OC)Cc2cc(OC)ccc2O1 (stereo not drawn)	/	/	/	/	/	i	/	/	/	/
O=S(=O)(CC(CN1CCCCC1)N1CCCCC1)c1ccc2ccccc2c1 (stereo not drawn)	6.51µM*	11.2µM*	?	-20.2%	3.16µM*	i	13µM*	13µM*	?	?
CC12CCC(C(=O)NCc3ccccc3)(OC1=O)C2(C)C (stereo not drawn)	i	-16.8%	i	-5.7%	-0.5%	i	/	/	/	/
O=CNc1cc(-c2ccoc2)cn2c(-c3ccc(F)cc3)cnc12	i	-12.4%	?	6.2%	10µM*	i	?	-20.6%	?	26.4%
CN(C)CC(C(=O)c1ccccc1)c1ccccc1 (stereo not drawn)	?	8.91µM*	?	22.4µM*	3.98µM*	/	5.17µM*	10.3µM*	3.26µM*	?
COc1ccc(OC)c(CNC(=O)c2cnc(N(C)C)nc2)c1	i	-12.2%	i	-0.7%	-5.9%	i	/	/	/	/
C[C@H](CO)N1C[C@H](C)[C@@H](CN(C)S(=O)(=O)c2ccccc2)Oc2c(NC(=O)Nc3ccc(C(F)(F)F)cc3)cccc2C1=O	?	-28.6%	i	?	10µM*	?	20.6µM*	?	?	12.3%
CC(=O)c1cccc(-c2cnc3c(NC=O)cc(-c4ccccc4F)cn23)c1	i	4.5%	?	?	6.31µM*	i	6.51µM*	-14.5%	1.46µM*	5.1%
CN(C)CCN(C)C1CN(Cc2ccc(F)cc2)S(=O)(=O)C1 (stereo not drawn)	i	2.6%	i	3.2%	?	i	6.9%	-10.8%	-2.3%	-4.1%
Clc1nc(Cl)nc(N(c2ccccc2)c2ccccc2)n1	i	-45.6%	i	-1.4%	?	i	?	?	?	35.5%
CC(=O)Nc1ccn(C2CC3OCC(NC(=O)C(NC(=O)OC(C)(C)C)C(C)OCc4ccccc4)C3O2)c(=O)n1 (stereo not drawn)	/	1.8%	/	/	-11.5%	/	/	/	/	/
O=C1CCCN1CCCNc1nc(NCc2ccccc2)nc2ccsc12	i	-37.1%	?	-8.6%	3.16µM*	i	2.91µM*	7.31µM*	5.17µM*	48.4%
COc1ccc(-c2noc(-c3ccc(N4CCCC4)c([N+](=O)[O-])c3)n2)cc1	i	-0.4%	i	21.4%	-1.2%	i	/	/	/	/
Cc1c(C(=O)OCC2CCCCC2)[nH]c2c1C(=O)CC(c1ccccc1Cl)C2 (stereo not drawn)	i	-33.5%	?	-14.4%	13.8%	i	/	/	/	/

Bioassay records deposited in PubChem BioAssay by National Center for Advancing Translational Sciences (NCATS).
